# Data from PubChem BioAssay (EPA / NIEHS).
# “And” between values parts separate entries of the source, which are not always exact repeats. Equal entries are not always repeated. Results filed as inconclusive are left out. Some structures have more than one record in an assay (separate samples or runs), and their calls can disagree. The source made the active and inactive calls. The calls were made as follows: active = hit-call score of the fitted dose curve at least 0.9, where 1 is the maximum; inconclusive = response in the unintended direction; inactive = score below 0.9.
# Tests used:
# [1] = target: rat Peripheral-type Benzodiazepine Receptor (PBR), Tspo (gene 24230) (UniProt P16257); assay: NVS_MP_rPBR: NovaScreen (NVS) Membrane Protein Assay for rat Peripheral-type Benzodiazepine Receptor (PBR) (AID 2283335)
# Method in brief: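 Rat kidney membranes; radioligand binding with displacement, filter-based scintillation counting, 1 h incubation. Primary screen in duplicate at 25 uM, actives followed in concentration series; loss of binding vs DMSO.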
# [2] = target: chimpanzee Androgen Receptor (AR), AR (gene 747460) (UniProt O97775); assay: NVS_NR_cAR: NovaScreen (NVS) Nuclear Receptor Binding Assay for chimpanzee Androgen Receptor (AR) (AID 2283346);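 also: radioligand displacement from AR measured by scintillation counting in a cell-free assay; a loss of bound radioligand signal versus DMSO counts as binding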
# Method in brief: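 Cell-free competition binding with insect-cell (Sf9/Sf21) extracted chimpanzee AR; scintillation signal from lysate at 72 h. Screened in duplicate at 25 uM, then concentration-response for actives; fitting relative to DMSO.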
# [3] = target: Estrogen receptor (Homo sapiens) (UniProt P03372); assay: OT_ER_ERaERa_1440: Odyssey Thera (OT) 24-hour HEK293T Protein-Complementation Assay for Estrogen Receptor-alpha/-alpha Homodimer (AID 2283349);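 also: hits raise fluorescence above DMSO for agonists and antagonists alike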
# Method in brief: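 Protein-fragment complementation between two human ERα ligand-binding domains (aa 310-547) in stably transfected HEK293T cells was monitored after 24 h treatment, using fluorescence intensity relative to vehicle controls.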
# [4] = target: Estrogen receptor (Homo sapiens) (UniProt P03372); assay: OT_ER_ERaERa_0480: Odyssey Thera (OT) 8-hour HEK293T Protein-Complementation Assay for Estrogen Receptor-alpha/-alpha Homodimer (AID 2283351);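 also: rise in fluorescence from reassembled reporter fragments on ERα LBD homodimer in nucleus or whole cell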
# Method in brief: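 The readout is complementation of fragments fused to the human ER alpha ligand-binding domain (aa 310-547), stably expressed in HEK293T cells. After 8 h of exposure, the increase in nuclear/cytoplasmic fluorescence was measured by laser scanning cytometry and fitted relative to DMSO.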
# [5] = target: Estrogen receptor (Homo sapiens) + Estrogen receptor beta (Homo sapiens) (UniProt P03372+Q92731); assay: OT_ER_ERaERb_0480: Odyssey Thera (OT) 8-hour HEK293T Protein-Complementation Assay for Estrogen Receptor-alpha/-beta Heterodimer (AID 2283352)
# Method in brief: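 Compound added to HEK293T cells carrying split-reporter-tagged ER-alpha and ER-beta LBDs, incubated 8 hours, then imaged by laser scanning cytometer. Signal rise in nucleus, or nucleus and cytoplasm, over vehicle was fitted in the positive direction.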
# [6] = target: Androgen Receptor/SRC-1 Co-activator, AR (gene 367) (UniProt P10275); assay: OT_AR_ARSRC1_0960: Odyssey Thera (OT) 16-hour HEK293T Protein-Complementation Assay for Androgen Receptor/SRC-1 Co-activator (AID 2283353);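 also: actives raise the signal above DMSO so potency reflects increased AR and SRC-1 complex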
# Method in brief: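 HEK293T cells stably expressing AR and SRC-1 fused to Venus YFP fragments, imaged 16 h after dosing. Nuclear/cytoplasmic fluorescence ratio at 488 nm from at least 400 cells per image; gain of signal relative to DMSO.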
# [7] = target: Androgen Receptor/SRC-1 Co-activator, AR (gene 367) (UniProt P10275); assay: OT_AR_ARSRC1_0480: Odyssey Thera (OT) 8-hour HEK293T Protein-Complementation Assay for Androgen Receptor/SRC-1 Co-activator (AID 2283354);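 also: hits raise the complementation signal above DMSO so AC50 marks enhancers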
# Method in brief: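 Measures AR/SRC-1 binding by Venus YFP fragment complementation in HEK293T stable lines at 8 h post-dose. Imaging quantifies the 488nm nucleus/cytoplasm ratio in ≥400 cells; DMSO defines baseline.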
# [8] = target: rat Gamma-Aminobutyric Acid Type A Receptor BDZ, alpha 6 site (GABARa6), Gabra6 (gene 29708) (UniProt P30191); assay: NVS_LGIC_rGABARa6: NovaScreen (NVS) Ligand-Gated Ion Channel Assay for rat Gamma-Aminobutyric Acid Type A Receptor BDZ, alpha 6 site (GABARa6) (AID 2283339)
# Method in brief: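 Rat cerebellar membranes; radioligand binding, filtration and scintillation counting, read 1 h after dosing. Single-concentration duplicate screen at 25 uM, then concentration-response up to 50 uM for actives; loss of signal fitted versus DMSO baseline.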
# [9] = target: bovine Estrogen Receptor (ER), ESR1 (gene 407238) (UniProt P49884); assay: NVS_NR_bER: NovaScreen (NVS) Nuclear Receptor Binding Assay for bovine Estrogen Receptor (ER) (AID 2283345);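 also: actives lower the bound radioligand count which means they displace the ER ligand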
# Method in brief: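 Cell-free radioligand binding with receptor from bovine uterine membranes, read by scintillation counting 18 h after dosing. Loss of specific binding was scored against DMSO; primary screen at 25 uM in duplicate, actives then run as concentration series.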
# [10] = target: Estrogen receptor (Homo sapiens) (UniProt P03372); assay: NVS_NR_hER: NovaScreen (NVS) Nuclear Receptor Binding Assay for human Estrogen Receptor (ER) (AID 2283348)
# Method in brief: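 Scintillation signal from bound radioligand was measured 18 hours after chemical addition to cell-free MCF7 protein extracts, with DMSO as baseline. Activity was scored as signal loss; compounds ran first at 25 uM in duplicate.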
# [11] = target: Bile acid receptor (Homo sapiens) (UniProt Q96RI1); assay: NVS_NR_hFXR_Agonist: NovaScreen (NVS) Nuclear Receptor Binding Assay for human Farnesoid X Receptor Agonism (FXR) (AID 2283347)
# Method in brief: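 Cell-free TR-FRET binding assay with extracted human FXR protein, agonist format, read 1 h after dosing. Primary screen at 25 uM single concentration in duplicate, actives retested in concentration series; gain of signal versus DMSO.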
# [12] = target: human Constitutive Androstane Receptor (CAR), NR1I3 (gene 9970) (UniProt Q14994); assay: NVS_NR_hCAR_Antagonist: NovaScreen (NVS) Nuclear Receptor Binding Assay for human Constitutive Androstane Receptor Antagonism (CAR) (AID 2283344)
# Method in brief: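 Cell-free TR-FRET binding read 1 h after dosing, antagonist mode; loss of signal versus DMSO baseline. Primary screen in duplicate at a single 25 uM; actives retested in concentration series.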
# [13] = target: rat Mineralocorticoid Receptor (MR), Nr3c2 (gene 25672) (UniProt P22199); assay: NVS_NR_rMR: NovaScreen (NVS) Nuclear Receptor Binding Assay for rat Mineralocorticoid Receptor (MR) (AID 2283355)
# Method in brief: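 Adrenalectomized rat brain supernatant was dosed with test chemical, then radioligand binding was measured by scintillation counting at 24 h. Initial testing ran in duplicate at 25 uM, followed by concentration series for actives.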
# Sequence of Androgen Receptor/SRC-1 Co-activator, AR (gene 367) (P10275 whole entry, looked up, the tested form may be a part): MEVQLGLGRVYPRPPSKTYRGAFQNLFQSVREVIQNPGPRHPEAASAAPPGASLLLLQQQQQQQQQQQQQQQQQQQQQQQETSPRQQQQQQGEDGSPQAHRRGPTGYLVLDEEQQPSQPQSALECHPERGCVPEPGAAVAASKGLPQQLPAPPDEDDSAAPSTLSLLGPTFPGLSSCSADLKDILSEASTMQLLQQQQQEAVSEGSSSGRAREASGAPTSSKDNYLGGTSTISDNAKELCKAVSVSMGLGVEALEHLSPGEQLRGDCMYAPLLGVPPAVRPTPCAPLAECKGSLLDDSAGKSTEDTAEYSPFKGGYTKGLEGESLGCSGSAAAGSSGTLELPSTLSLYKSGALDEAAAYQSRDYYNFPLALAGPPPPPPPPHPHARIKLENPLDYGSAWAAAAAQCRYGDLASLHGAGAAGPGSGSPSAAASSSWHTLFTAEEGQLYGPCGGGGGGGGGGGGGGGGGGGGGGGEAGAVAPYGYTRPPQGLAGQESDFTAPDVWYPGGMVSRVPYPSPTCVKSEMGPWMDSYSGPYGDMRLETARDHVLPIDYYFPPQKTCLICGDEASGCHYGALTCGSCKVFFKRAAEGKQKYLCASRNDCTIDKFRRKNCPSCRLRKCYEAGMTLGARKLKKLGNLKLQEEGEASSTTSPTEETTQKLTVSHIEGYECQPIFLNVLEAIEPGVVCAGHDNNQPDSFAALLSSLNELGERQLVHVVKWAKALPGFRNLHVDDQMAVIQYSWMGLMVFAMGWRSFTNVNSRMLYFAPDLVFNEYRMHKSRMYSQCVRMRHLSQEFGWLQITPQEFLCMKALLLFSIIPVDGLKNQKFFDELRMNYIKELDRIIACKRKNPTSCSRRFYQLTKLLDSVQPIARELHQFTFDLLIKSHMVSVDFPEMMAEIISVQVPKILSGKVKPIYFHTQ
# Sequence of rat Peripheral-type Benzodiazepine Receptor (PBR), Tspo (gene 24230) (P16257 whole entry, looked up): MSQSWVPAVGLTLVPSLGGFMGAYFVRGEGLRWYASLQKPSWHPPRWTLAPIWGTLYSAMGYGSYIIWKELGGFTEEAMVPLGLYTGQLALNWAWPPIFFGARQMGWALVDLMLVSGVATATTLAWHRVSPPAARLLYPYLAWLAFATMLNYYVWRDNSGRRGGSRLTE
# Sequence of bovine Estrogen Receptor (ER), ESR1 (gene 407238) (P49884 whole entry, looked up): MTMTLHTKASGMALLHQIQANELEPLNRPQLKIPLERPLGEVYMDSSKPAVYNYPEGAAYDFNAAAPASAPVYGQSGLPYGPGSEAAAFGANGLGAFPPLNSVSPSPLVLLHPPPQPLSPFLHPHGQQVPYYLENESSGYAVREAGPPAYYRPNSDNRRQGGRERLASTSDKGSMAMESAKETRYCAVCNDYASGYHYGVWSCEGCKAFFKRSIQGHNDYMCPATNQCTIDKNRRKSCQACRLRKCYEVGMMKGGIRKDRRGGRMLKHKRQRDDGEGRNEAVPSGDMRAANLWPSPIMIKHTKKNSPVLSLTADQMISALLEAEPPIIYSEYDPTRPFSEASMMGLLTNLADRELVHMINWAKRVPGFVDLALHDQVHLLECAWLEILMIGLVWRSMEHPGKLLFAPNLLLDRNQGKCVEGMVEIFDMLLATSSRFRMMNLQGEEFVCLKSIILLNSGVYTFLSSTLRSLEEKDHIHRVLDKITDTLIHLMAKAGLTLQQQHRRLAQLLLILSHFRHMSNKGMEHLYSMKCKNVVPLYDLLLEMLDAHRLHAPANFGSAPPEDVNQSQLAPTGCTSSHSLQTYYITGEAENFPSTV
# Sequence of chimpanzee Androgen Receptor (AR), AR (gene 747460) (O97775 whole entry, looked up): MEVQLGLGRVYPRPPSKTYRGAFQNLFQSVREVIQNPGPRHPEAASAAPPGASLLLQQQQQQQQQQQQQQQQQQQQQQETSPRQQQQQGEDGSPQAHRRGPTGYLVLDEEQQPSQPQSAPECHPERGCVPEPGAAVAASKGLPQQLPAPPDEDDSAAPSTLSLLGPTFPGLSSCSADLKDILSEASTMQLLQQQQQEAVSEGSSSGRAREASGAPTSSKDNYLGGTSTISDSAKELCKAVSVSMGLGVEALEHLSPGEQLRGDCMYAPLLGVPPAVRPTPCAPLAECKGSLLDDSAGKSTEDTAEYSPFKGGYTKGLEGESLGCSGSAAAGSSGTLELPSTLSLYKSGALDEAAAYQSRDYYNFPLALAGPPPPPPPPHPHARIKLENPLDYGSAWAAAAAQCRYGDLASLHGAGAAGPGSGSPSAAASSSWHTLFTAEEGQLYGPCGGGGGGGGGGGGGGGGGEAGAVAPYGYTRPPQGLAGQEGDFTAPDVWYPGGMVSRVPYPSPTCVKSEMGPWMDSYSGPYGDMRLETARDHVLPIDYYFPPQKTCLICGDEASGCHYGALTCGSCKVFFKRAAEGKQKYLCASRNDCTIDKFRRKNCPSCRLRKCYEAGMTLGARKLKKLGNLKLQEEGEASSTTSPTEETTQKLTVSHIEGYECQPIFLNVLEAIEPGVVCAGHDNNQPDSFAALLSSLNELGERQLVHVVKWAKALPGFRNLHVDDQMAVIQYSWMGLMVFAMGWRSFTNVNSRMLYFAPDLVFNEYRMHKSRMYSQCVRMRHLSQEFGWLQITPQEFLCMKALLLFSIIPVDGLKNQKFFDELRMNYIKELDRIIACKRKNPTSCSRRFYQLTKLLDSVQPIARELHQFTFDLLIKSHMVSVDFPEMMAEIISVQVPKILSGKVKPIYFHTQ
# Sequence of Estrogen receptor (Homo sapiens) (P03372 whole entry, looked up, the tested form may be a part): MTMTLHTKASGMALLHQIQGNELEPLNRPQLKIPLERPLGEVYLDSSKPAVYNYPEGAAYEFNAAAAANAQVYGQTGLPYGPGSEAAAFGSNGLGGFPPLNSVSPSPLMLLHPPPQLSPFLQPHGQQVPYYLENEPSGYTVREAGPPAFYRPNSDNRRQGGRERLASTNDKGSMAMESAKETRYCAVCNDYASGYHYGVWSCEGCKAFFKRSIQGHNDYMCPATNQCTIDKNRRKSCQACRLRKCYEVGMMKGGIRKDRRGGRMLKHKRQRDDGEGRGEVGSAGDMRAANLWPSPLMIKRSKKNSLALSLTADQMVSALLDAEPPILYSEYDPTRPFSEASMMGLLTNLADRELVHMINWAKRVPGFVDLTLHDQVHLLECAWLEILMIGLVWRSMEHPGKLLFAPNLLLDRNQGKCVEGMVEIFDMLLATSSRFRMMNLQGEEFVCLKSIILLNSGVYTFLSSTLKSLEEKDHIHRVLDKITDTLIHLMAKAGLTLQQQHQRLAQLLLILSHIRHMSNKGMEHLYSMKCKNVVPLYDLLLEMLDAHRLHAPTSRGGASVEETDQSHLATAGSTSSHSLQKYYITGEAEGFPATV
# Sequence of Estrogen receptor (Homo sapiens) + Estrogen receptor beta (Homo sapiens) (P03372 whole entry, looked up): as the sequence (P03372 whole entry, looked up, the tested form may be a part) above
# Sequence of Estrogen receptor (Homo sapiens) + Estrogen receptor beta (Homo sapiens) (Q92731 whole entry, looked up): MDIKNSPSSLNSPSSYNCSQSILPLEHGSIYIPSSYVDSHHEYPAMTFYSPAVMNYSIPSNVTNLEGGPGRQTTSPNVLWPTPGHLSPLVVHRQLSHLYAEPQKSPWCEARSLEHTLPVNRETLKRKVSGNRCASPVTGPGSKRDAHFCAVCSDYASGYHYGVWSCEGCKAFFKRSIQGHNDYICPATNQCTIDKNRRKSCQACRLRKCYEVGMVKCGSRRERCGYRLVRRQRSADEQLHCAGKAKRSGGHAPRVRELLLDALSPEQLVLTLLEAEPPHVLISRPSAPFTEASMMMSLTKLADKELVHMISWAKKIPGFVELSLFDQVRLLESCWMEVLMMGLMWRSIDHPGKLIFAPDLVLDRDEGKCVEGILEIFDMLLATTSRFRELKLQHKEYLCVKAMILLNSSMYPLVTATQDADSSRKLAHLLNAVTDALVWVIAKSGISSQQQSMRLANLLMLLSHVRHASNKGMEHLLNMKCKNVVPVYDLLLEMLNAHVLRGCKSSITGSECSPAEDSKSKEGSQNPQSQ
# Sequence of rat Gamma-Aminobutyric Acid Type A Receptor BDZ, alpha 6 site (GABARa6), Gabra6 (gene 29708) (P30191 whole entry, looked up): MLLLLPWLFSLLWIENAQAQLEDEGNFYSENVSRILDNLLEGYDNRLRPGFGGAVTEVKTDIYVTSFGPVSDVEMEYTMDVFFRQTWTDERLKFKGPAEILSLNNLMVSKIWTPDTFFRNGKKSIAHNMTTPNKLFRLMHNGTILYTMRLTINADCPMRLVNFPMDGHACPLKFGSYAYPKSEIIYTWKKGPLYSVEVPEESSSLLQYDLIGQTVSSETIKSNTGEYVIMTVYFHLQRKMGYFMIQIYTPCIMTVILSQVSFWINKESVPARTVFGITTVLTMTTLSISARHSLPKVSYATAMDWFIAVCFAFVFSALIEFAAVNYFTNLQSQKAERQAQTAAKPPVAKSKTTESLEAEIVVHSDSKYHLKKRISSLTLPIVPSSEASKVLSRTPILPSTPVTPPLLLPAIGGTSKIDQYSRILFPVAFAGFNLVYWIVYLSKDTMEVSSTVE
# Sequence of Bile acid receptor (Homo sapiens) (Q96RI1 whole entry, looked up): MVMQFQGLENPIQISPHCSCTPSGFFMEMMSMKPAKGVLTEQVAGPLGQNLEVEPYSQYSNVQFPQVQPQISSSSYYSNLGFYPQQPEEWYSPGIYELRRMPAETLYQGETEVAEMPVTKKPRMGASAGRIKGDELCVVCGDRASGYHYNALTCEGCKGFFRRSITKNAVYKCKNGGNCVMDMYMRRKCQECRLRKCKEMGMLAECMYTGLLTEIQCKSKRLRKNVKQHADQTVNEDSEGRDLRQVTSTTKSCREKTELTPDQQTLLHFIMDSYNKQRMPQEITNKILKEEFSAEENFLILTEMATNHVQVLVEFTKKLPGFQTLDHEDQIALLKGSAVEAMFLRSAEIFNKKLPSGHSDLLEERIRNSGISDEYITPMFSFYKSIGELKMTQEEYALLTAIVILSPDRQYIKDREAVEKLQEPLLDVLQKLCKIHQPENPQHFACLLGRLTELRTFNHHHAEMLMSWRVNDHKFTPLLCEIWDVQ
smiles,measurement,setting,value
Cc1ccccc1C(=O)Nc1cccc(OC(C)C)c1,AC50,[1],1.13 µM (active)
same,outcome,[2],inactive
same,outcome,[3],inactive
same,outcome,[4],inactive
same,outcome,[5],inactive
same,outcome,[6],inactive
same,outcome,[7],inactive
CC12CC1(C)C(=O)N(c1cc(Cl)cc(Cl)c1)C2=O (configuration not stated),AC50,[1],6.63 µM (active) and 1.03 µM (active) and 850 nM (active)
same,outcome,[2],inactive
same,outcome,[6],inactive
same,outcome,[7],inactive
CN(C)N=O,outcome,[8],inactive
CCC(=O)c1ccccc1,outcome,[8],inactive
CCCCCCCCCl,outcome,[2],inactive
Cc1ccc(N)cc1Cl,outcome,[2],inactive
same,outcome,[3],inactive
same,outcome,[4],inactive
same,outcome,[5],inactive
Cl/C=C\C[N+]12CN3CN(CN(C3)C1)C2,AC50,[2],1.43 µM (active)
same,outcome,[3],inactive
same,outcome,[4],inactive
same,AC50,[6],76.6 µM (active)
same,AC50,[7],91.5 µM (active)
NNC(=S)NN,outcome,[9],inactive
same,outcome,[10],inactive
same,outcome,[3],inactive
same,outcome,[4],inactive
CC1(C)CCC(Cc2ccc(Cl)cc2)C1(O)Cn1cncn1 (configuration not stated),AC50,[2],6.82 µM (active)
same,outcome,[10],inactive
same,outcome,[3],inactive
same,outcome,[4],inactive
COc1cc(OC)nc(NC(=O)NS(=O)(=O)c2ncccc2C(=O)N(C)C)n1,outcome,[2],inactive
same,outcome,[3],inactive
same,outcome,[4],inactive
same,outcome,[5],inactive
O=S(=O)(c1ccc(Cl)cc1)c1ccc(Cl)cc1,outcome,[9],inactive
same,outcome,[3],inactive
same,outcome,[4],inactive
same,outcome,[5],inactive
Oc1ccc(-c2ccccc2)cc1,AC50,[2],4.83 µM (active)
same,outcome,[2],inactive
CCOP(=S)(OCC)Oc1nc(Cl)c(Cl)cc1Cl,outcome,[9],inactive
same,AC50,[3],70.6 µM (active)
same,AC50,[4],71.3 µM (active)
same,AC50,[5],50 µM (active)
same,AC50,[7],78.9 µM (active)
O=C(CCl)CCl,outcome,[10],inactive
CC(C)OC(=O)Nc1ccccc1,outcome,[9],inactive
same,outcome,[3],inactive
same,outcome,[4],inactive
CCC(C)(C)c1ccc(O)c(C(C)(C)CC)c1,outcome,[11],inactive
same,outcome,[10],inactive
same,outcome,[3],inactive
same,outcome,[4],inactive
CCOC(=O)Nc1cccc(OC(=O)Nc2ccccc2)c1,outcome,[2],inactive
same,outcome,[3],inactive
same,outcome,[4],inactive
CCCCCCCCCCCCCCCC[n+]1ccccc1,outcome,[9],inactive
COC(=O)c1sccc1S(=O)(=O)NC(=O)Nc1nc(C)nc(OC)n1,outcome,[9],inactive
same,outcome,[10],inactive
same,outcome,[3],inactive
same,outcome,[4],inactive
same,outcome,[5],inactive
CCC[CH2][Sn]([CH2]CCC)([CH2]CCC)[O]C(=O)c1ccccc1,outcome,[9],inactive
same,AC50,[2],9.94 µM (active)
same,AC50,[10],2.94 µM (active)
same,outcome,[3],inactive
same,outcome,[4],inactive
CNC(=O)O/N=C/C(C)(C)S(C)=O (configuration not stated),outcome,[2],inactive
same,outcome,[3],inactive
same,outcome,[4],inactive
same,outcome,[5],inactive
C=CC(=O)OCCCCCC(C)C,outcome,[9],inactive
same,outcome,[10],inactive
same,outcome,[3],inactive
same,outcome,[4],inactive
same,outcome,[5],inactive
same,outcome,[6],inactive
same,outcome,[7],inactive
O=[N+]([O-])c1c(Cl)c(Cl)cc(Cl)c1Cl,outcome,[9],inactive
N#CCCO,outcome,[2],inactive
BrCCBr,outcome,[10],inactive
same,outcome,[3],inactive
same,outcome,[4],inactive
Cc1ccccc1N,outcome,[12],inactive
COP(=S)(OC)Oc1cc(Cl)c(Br)cc1Cl,outcome,[9],inactive
same,outcome,[10],inactive
CCOP(=S)(OCC)SCSP(=S)(OCC)OCC,outcome,[9],inactive
same,outcome,[10],inactive
same,outcome,[3],inactive
same,AC50,[4],6.96 µM (active)
same,AC50,[5],10.7 µM (active)
CC(C)(c1ccccc1)c1ccc(O)c(C(C)(C)c2ccccc2)c1,outcome,[9],inactive
same,outcome,[10],inactive
same,outcome,[3],inactive
same,outcome,[4],inactive
same,outcome,[5],inactive
C(=NC1CCCCC1)=NC1CCCCC1,outcome,[9],inactive
C[C@]12CC[C@H](O)CC1=CC[C@@H]1[C@@H]2CC[C@]2(C)C(=O)CC[C@@H]12,AC50,[9],3.16 µM (active)
same,AC50,[2],1.88 µM (active)
Fc1ccc(C2(Cn3cncn3)OC2c2ccccc2Cl)cc1 (configuration not stated),outcome,[2],inactive
same,outcome,[10],inactive
same,AC50,[3],39.5 µM (active)
same,AC50,[4],23.7 µM (active)
same,AC50,[5],12.7 µM (active)
O=C(OC1CCCCC1)c1ccccc1C(=O)OC1CCCCC1,outcome,[9],inactive
same,outcome,[2],inactive
same,outcome,[10],inactive
same,AC50,[3],23.9 µM (active)
same,AC50,[4],35 µM (active)
same,outcome,[13],inactive
CC(C)C1CCC(Cc2ccc(Cl)cc2)C1(O)Cn1cncn1 (configuration not stated),AC50,[2],10.3 µM (active)
same,outcome,[10],inactive
same,outcome,[3],inactive
same,outcome,[4],inactive
ClC1=C(Cl)[C@]2(Cl)[C@H]3[C@H]([C@H]4C=C[C@H]3C4)[C@@]1(Cl)C2(Cl)Cl,outcome,[9],inactive
same,outcome,[10],inactive
CC(C)c1ccc(CO)cc1,outcome,[10],inactive
CCC[CH2][Sn]([Cl])([Cl])[Cl],AC50,[2],25 µM (active)
same,outcome,[3],inactive
same,outcome,[4],inactive
NC(=O)O,outcome,[9],inactive
same,outcome,[3],inactive
same,outcome,[4],inactive
CCN(CC)C(=O)Cl,AC50,[2],2.82 µM (active)
O=C/C=C/c1ccccc1,outcome,[3],inactive
same,outcome,[4],inactive
CC(C#N)CCC#N (configuration not stated),outcome,[3],inactive
same,outcome,[4],inactive
same,outcome,[5],inactive
O=C(NCO)NCO,outcome,[3],inactive
same,outcome,[4],inactive
CC1(C)Cc2cccc(O)c2O1,outcome,[3],inactive
same,outcome,[4],inactive
same,outcome,[5],inactive
CCCCCCCCSC(=O)Oc1cc(Cl)nnc1-c1ccccc1,outcome,[3],inactive
same,outcome,[4],inactive
